TDP-43 yeast inh: qHTS of TDP-43 Inhibitors | Potency, µM (titrated, usually from 46.1 µM), for inactives: at the top dose growth rescue (activation), hits mostly activators | TDP-43 expressing yeast growth rescue, BacTiter-Glo, 24 h | 410,000 tested, 1.8% active; further: % of control where 0% means no effect; nearly all actives have a fitted effect of over 50% in size
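Growth rescue of TDP-43-toxic yeast measured as ATP luminescence (BacTiter-Glo). Cells grown to mid-log in raffinose, induced in galactose at OD600=0.02, exposed to compound 24 hr at 30 deg C.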
Abeta yeast res: qHTS for compounds that reverse cellular toxicity of Amyloid beta (A-beta) peptide in yeast: Primary Screen. yeast expressing A-beta42, growth rescue, OD600, 48 h; response scale: 0% DMSO, 100% iron-clioquinol control. Potency, µM (doses to about 46.1 µM), usual class: activators. 410,000 tested, 0.063% active; further: nearly all actives have a fitted effect of over 55% in size
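Growth rescue measured by 600 nm absorbance after 48 h yeast culture at 30 C with compound. Values normalized between DMSO and an equimolar ferric chloride plus clioquinol control.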
FUS suppressor: qHTS for Suppressors of FUS Proteinopathy: Primary screen using FUS-linked yeast assay; S. cerevisiae FUS-expressing, growth rescue, OD600, 24 h; Potency, µM (highest dose often 76.6 µM), hits mostly activators; 390,000 tested, 0.24% active; AID 1347120, 2019;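 further: plate controls were DMSO vehicle for no effect and reference control for full effect; nearly all actives have a fitted effect of over 55% in size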
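Absorbance at 600 nm, taken 24hr after compound addition, measured rescue of FUS-yeast growth at 30C. Induction used 2% galactose with seeding at OD 0.005. Controls: CP55940 from 92uM final, DMSO only.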
aSyn yeast inh: qHTS of alpha-syn Inhibitors. Yeast expressing alpha-synuclein, growth rescue, BacTiter-Glo, 24 h. Potency, µM (top dose mostly 46.1 µM), inactives show at the highest dose growth rescue (activation), usual class: activators. 370,000 tested, 0.14% active; further: % of control where 0% means no effect; nearly all actives have a fitted effect of over 65% in size
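Readout is rescue of growth in alpha-synuclein-expressing yeast, so inhibitors of toxicity appear as activators. Growth after 24 hr at 30 deg C in galactose medium is quantified by luminescence.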
Numbers without * were called inactive; [ ] = remark or other dose. Most compounds without a hit are left out; they make up all but 2.1% or so of the library. The call rests on the fitted dose curve; in most records, active means well fitted curve in the direction sought with a large enough effect; inconclusive means small, poorly fitted or top-dose-only effect, or another doubt; inactive means no such curve, though single readings can be large; an effect the other way counts as inactive or inconclusive. Potency means the concentration at half of the fitted maximal effect.

What do the screens show for `COc1ccccc1C(=O)N1CCCN(C(=O)c2ccccc2OC)CC1`?
TDP-43 yeast inh: -8%; Abeta yeast res: inactive; FUS suppressor: inactive; aSyn yeast inh: -5%

What do the screens show for `OC[C@@H]1CN(Cc2ccc(Cl)cc2)C[C@H](n2cnc3c(N4CCN(c5ccccc5)CC4)ncnc32)O1`?
TDP-43 yeast inh: 32µM*; Abeta yeast res: inactive; FUS suppressor: inconclusive; aSyn yeast inh: inconclusive

What do the screens show for `CC1CCN(c2nc(Cl)nc(Nc3ccc([N+](=O)[O-])cc3)n2)CC1`?
TDP-43 yeast inh: 20µM*; Abeta yeast res: inactive; aSyn yeast inh: 8%

How did O=C(Nc1ccc2c(c1)CCC2)c1cnn2c1NC(=C1CC1)C=C2C(F)F do in these assays?
aSyn yeast inh: 0%

Results for Cc1ccc2oc(-c3ccc(C)c(NC(=O)COc4ccc(Cl)cc4)c3)nc2c1 ?
aSyn yeast inh: -4%

What do the screens show for `Cn1cc(C2(c3c[nH]c4ccccc34)CCN(C(=O)OC(C)(C)C)CC2)c2ccccc21`?
FUS suppressor: inactive

Results for CC(C)N1C2OC(C3OC4C(O3)N(C(C)C)S(=O)(=O)N4C(C)C)OC2N(C(C)C)S1(=O)=O (stereo not drawn) ?
TDP-43 yeast inh: inconclusive; Abeta yeast res: inactive; FUS suppressor: inactive; aSyn yeast inh: 7.1µM*

Results for COc1ccccc1N1CCN(C(=O)c2ccc(-c3nc4ccccc4s3)o2)CC1 ?
TDP-43 yeast inh: 22µM*; Abeta yeast res: inactive; FUS suppressor: inconclusive; aSyn yeast inh: 1%[1.84 µM]

What do the screens show for `O=C(NCCc1ccccc1)c1ccc2nc(N3CCOCC3)sc2c1`?
TDP-43 yeast inh: inconclusive; Abeta yeast res: inactive; FUS suppressor: inactive; aSyn yeast inh: 0%

Results for CCCN1C(=O)c2ccccc2NC1c1ccc(OC)c(COc2cccc(C)c2C)c1 (stereo not drawn) ?
aSyn yeast inh: 4%

Results for O=C(c1ccccc1Br)N1CCc2c([nH]c3ccccc23)C1 ?
TDP-43 yeast inh: 18µM*; Abeta yeast res: inactive; FUS suppressor: inactive; aSyn yeast inh: inconclusive

What do the screens show for `CCCCN(CCCC)S(=O)(=O)c1ccc(C(=O)Nc2nnc(CSC)o2)cc1`?
TDP-43 yeast inh: 21%; Abeta yeast res: inactive; FUS suppressor: inactive; aSyn yeast inh: inconclusive

How did COc1ccc(CN2C(=O)c3cccnc3C2Nc2ccc(OC)c(Cl)c2)cc1 (stereo not drawn) do in these assays?
TDP-43 yeast inh: -7%; Abeta yeast res: inactive; FUS suppressor: 32µM*; aSyn yeast inh: 1%

Results for Cc1nc(SCc2cccc(Oc3ccccc3)c2)n[nH]1 ?
TDP-43 yeast inh: 28µM*; Abeta yeast res: inactive; FUS suppressor: inactive; aSyn yeast inh: -32%

What do the screens show for `O=[N+]([O-])c1cccc(/C=N\N=C2c3ccccc3-c3ccccc32)c1O`?
TDP-43 yeast inh: -33%; Abeta yeast res: inactive; aSyn yeast inh: -8%

Results for COc1ccc(C2C(C(=O)Nc3ccc(Cl)c(Cl)c3)CCC(=O)N2c2ccc(OC)cc2)cc1 (stereo not drawn) ?
FUS suppressor: inactive

Results for O=C(Nc1ccccc1F)C(=O)Nc1cccc2ccccc12 ?
TDP-43 yeast inh: 14%; Abeta yeast res: inactive; FUS suppressor: inactive; aSyn yeast inh: 5%

Results for S=c1nc(C23CC4CC(CC(C4)C2)C3)[nH][nH]1 ?
TDP-43 yeast inh: 11%; Abeta yeast res: inactive; FUS suppressor: inactive; aSyn yeast inh: -2%

Results for N#Cc1ccc(NC(=O)c2nc(-c3ccccc3)n(-c3ccccc3)n2)cc1 ?
TDP-43 yeast inh: -4%; Abeta yeast res: inactive; FUS suppressor: inactive; aSyn yeast inh: -9%

How did Cc1occc1C(=O)N1CCN(c2ccc([N+](=O)[O-])cc2)CC1 do in these assays?
TDP-43 yeast inh: 0%; Abeta yeast res: inactive; FUS suppressor: inactive; aSyn yeast inh: -1%

How did CCC(=O)OC1=C(C(C)=O)N(Cc2ccccc2)S(=O)(=O)c2ccccc21 do in these assays?
TDP-43 yeast inh: inconclusive; Abeta yeast res: inactive; FUS suppressor: inactive

What do the screens show for `S=c1nn[nH]n1C12CC3CC(CC(C3)C1)C2`?
TDP-43 yeast inh: 7.9µM*; Abeta yeast res: inactive; FUS suppressor: inactive; aSyn yeast inh: -18%

Results for COc1ccc(C(C#N)=Cc2ccccc2OC)cc1 ?
TDP-43 yeast inh: 20µM*; Abeta yeast res: inactive; FUS suppressor: inactive; aSyn yeast inh: -9%

How did O=C(C[n+]1ccccc1)c1ccc(I)cc1 do in these assays?
aSyn yeast inh: -1%

Results for Cc1cc(C)cc(OCc2cc(=O)n3c(-c4ccccc4)csc3n2)c1 ?
TDP-43 yeast inh: 19%; Abeta yeast res: inactive; FUS suppressor: inactive

Results for CC1=NOC(=O)/C1=C/c1ccc(O)c(Cl)c1 ?
TDP-43 yeast inh: 18%; Abeta yeast res: inactive; FUS suppressor: inactive; aSyn yeast inh: -8%

How did COC(=O)c1ccc(OCC2c3cc(OC)c(OC)cc3CCN2C(=O)c2cccc(C)c2)cc1 (stereo not drawn) do in these assays?
TDP-43 yeast inh: 25µM*; Abeta yeast res: inactive; FUS suppressor: inconclusive; aSyn yeast inh: 22%

What do the screens show for `COCCNC(=O)c1ccc(-n2c(-c3ccccc3)cc3c2CCCCC3)cc1`?
TDP-43 yeast inh: 10%; Abeta yeast res: inactive; FUS suppressor: inactive

How did COc1cc(OC)c(C(=O)O/N=C(\N)c2ccc(C)cc2)cc1OC do in these assays?
TDP-43 yeast inh: 11µM*; Abeta yeast res: inactive; FUS suppressor: inactive; aSyn yeast inh: -18%

What do the screens show for `Cc1ccc2c(c1)CCC2=O`?
aSyn yeast inh: 13%

Results for CCCCCCCCCCS(=O)(=O)N/N=C/c1ccc(O)cc1 ?
TDP-43 yeast inh: 14µM*; Abeta yeast res: inactive; FUS suppressor: inactive; aSyn yeast inh: inconclusive

What do the screens show for `Cc1ccnc(Nc2nc(-c3ccc(F)cc3)cs2)c1`?
TDP-43 yeast inh: 7.9µM*; Abeta yeast res: inactive; FUS suppressor: inactive; aSyn yeast inh: -32%

What do the screens show for `O=C(CC1(O)C(=O)N(CCc2ccccc2)c2ccc(Br)cc21)c1ccccc1` (stereo not drawn)?
TDP-43 yeast inh: 32µM*; Abeta yeast res: inactive; FUS suppressor: inactive; aSyn yeast inh: -13%

How did O=C(NCc1ccccc1Cl)C1CCC(CNS(=O)(=O)c2cccc3cccnc23)CC1 (stereo not drawn) do in these assays?
FUS suppressor: inactive

Results for S=C(Nc1ccc(Cl)cc1)OC1CCC12CCC(c1ccccc1)CC2 (stereo not drawn) ?
FUS suppressor: inactive

How did CN1CCN(c2ccnc(N(C)CCCCCCN)n2)CC1 do in these assays?
aSyn yeast inh: 8%

Results for COc1ccc(CN(Cc2ccccc2)C(=O)c2ccco2)cc1COc1ccc(NC(C)=O)cc1 ?
aSyn yeast inh: 0%

What do the screens show for `CCOC(=O)C1CCN(C(c2cc3ccc(C)c(C)c3[nH]c2=O)c2nnnn2C2CCCCC2)CC1` (stereo not drawn)?
TDP-43 yeast inh: 0%; Abeta yeast res: inactive; FUS suppressor: 35µM*; aSyn yeast inh: 13%
